The list is not random: actives were taken first. Their share in the collection is about 2.2%.
Ba/F3 V617F tox – lowers viability of Ba/F3 cells expressing EpoR and JAK2V617F | ATP luminescence | hit rate 1.1% among 220,000 | inhibition, % at 5.6 µM;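 active means inhibition above the campaign mean plus 3 SD over all tested compounds, cut at about 24% in these data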;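 further: cytokine-independent growth of Ba/F3 cells driven by EpoR plus mutant JAK2; 0% = DMSO-treated cells and 100% = JAK inhibitor I control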
APP 5UTR inh – APP translation inhibition. SH-SY5Y APP 5'UTR-luciferase reporter, luminescence. inhibition, % at 2 µM. hit rate 0.82% among 190,000. AID 1285;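 active means inhibition above a set limit, derived from the sample mean plus 3 SD, cut at about 45% in these data; inconclusive means one replicate passes the limit while the other fails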
IEC-6 cytotox – IEC-6 cytotoxicity, counter-screen for KLF5 inhibitors. luminescence viability. inhibition, % at 5 µM. hit rate 0.78% among 290,000. AID 1825; in the data active means inhibition above about 22%;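 further: 0% = plate median of test compound wells and 100% = cytotoxic reference compound wells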
aSyn 5UTR inh – 5' untranslated region of α-synuclein, MLPCN primary screen. alpha-synuclein 5'UTR reporter, inhibitor activity. AID 1813. inhibition, % (tested at 7.5 µM). hit rate 0.82% among 300,000; in the data active means inhibition above about 60%; inconclusive means no clear call, values can overlap the other calls;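 further: H4 neuroglioblastoma cells stably carrying SNCA 5'UTR luciferase fusion; 0% = DMSO wells and 100% = positive control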
BaF3 tox – reduces parental Ba/F3 cell viability, JAK2V617F counter-screen | inhibition, % at 5.6 µM | CellTiter-Glo ATP luminescence | hit rate 1.1% among 220,000 | AID 1486;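 active means inhibition above a per-campaign cutoff, the mean inhibition of all tested compounds plus 3 SD, cut at about 27% in these data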;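 further: 0% = DMSO wells and 100% = JAK Inhibitor I control wells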
KLF5 inh – inhibitors of KLF5 expression; hit rate 0.23% among 290,000; AID 1700; DLD-1 KLF5 promoter-luciferase reporter, luminescence; inhibition, % at 5 µM;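 active means inhibition above a per-plate limit of that plate's mean compound inhibition plus 3 SD, cut at about 60% in these data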;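 further: 0% = DMSO wells and 100% = LY294002 at 200 µM; higher means less KLF5 promoter-driven luciferase light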
BaF3 parental 2 – reduces parental Ba/F3 viability, JAK2V617F counter-screen; shares compounds with Ba/F3 V617F tox; CellTiter-Glo luminescence; cells kept alive by added IL-3; inhibition, % at 5.6 µM; hit rate 31% among 580; AID 1520;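 active means cell growth inhibition above the hit limit set in the earlier mutant JAK2 cell screen, cut at about 27% in these data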;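 further: plate controls were DMSO-treated cells for no effect and JAK Inhibitor I control wells for full effect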
JAK2V617F conf – Ba/F3 EpoR-JAK2V617F viability loss, confirmation; inhibition, % at 5.6 µM; CellTiter-Glo luminescence; hit rate 66% among 580; shares compounds with Ba/F3 V617F tox;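 active means mean inhibition above the hit cutoff derived in the earlier primary screen, cut at about 25% in these data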;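 further: 0% = DMSO-treated cells and 100% = JAK inhibitor I control wells; higher means lower luminescence from reduced cell ATP and viability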
* hit, by the source's call; u = inconclusive; x = not tested or not shown.

SMILES	Ba/F3 V617F tox	APP 5UTR inh	IEC-6 cytotox	aSyn 5UTR inh	BaF3 tox	KLF5 inh	BaF3 parental 2	JAK2V617F conf
O=C(c1cnc2ccc3ccccc3c2c1)c1cc(F)ccc1O	26.3*	x	2.8	11.2	16.0	-6.2	17.7	39.5*
COc1ccc(NC(=O)c2cn(-c3ccccc3)nc2-c2ccncc2)cc1	1.8	10.4	-0.8	-25.2	8.8	-33.5	x	x
O=C(O)c1ccccc1C(=O)Nc1ccc(Oc2ccccc2)cc1	-4.6	x	-3.1	-4.3	0.1	17.5	x	x
Oc1ccc(CN2CCC(Cc3ccccc3)CC2)c2cccnc12	82.7*	58.3*	-11.8	105.0*	0.2	14.6	84.5*	98.0*
CC(Oc1ccccc1)C(=O)Nc1cc(Cl)ccc1-n1cncn1 (configuration not stated)	x	x	x	28.2	x	x	x	x
O=C(N/N=C/c1ccco1)C1CC1c1ccccc1 (configuration not stated)	2.7	1.7	5.4	-2.5	8.2	21.9	x	x
Cc1ccc2nc(SCC(=O)NC(=O)NCc3ccco3)[nH]c2c1	-0.4	-4.0	9.7	-3.2	4.9	21.8	x	x
Cc1cc(SCC(=O)N/N=C/c2ccc(O)c(O)c2)c(C)cc1Br	44.2*	25.0	-2.3	-0.4	10.7	-16.1	4.7	85.2*
O=C(Nn1c(-c2ccc(F)cc2)nc2ccccc2c1=O)c1cccnc1	65.6*	-17.6	4.5	1.2	1.1	-7.3	-5.0	14.4
COc1ccc(CCN(C)C(=O)C2CCN(Cc3cccc(OC)c3OC)CC2)cc1OC	31.2*	-21.7	2.3	25.8	-0.9	-22.5	-1.3	-1.8
COc1ccc(OC)c(S(=O)(=O)Nc2cc(OC)c(Cl)cc2OC)c1	-1.0	6.6	-8.8	-6.2	3.3	-18.3	x	x
CC(=O)N1N=C(c2ccco2)CC1c1ccc(Cl)o1 (configuration not stated)	x	x	-7.9	5.6	x	-15.2	x	x
Cc1ccc(C)c(Cn2nnc3c(=O)[nH]c(C(=O)NCC4CCCO4)nc32)c1 (configuration not stated)	27.5*	2.0	5.5	21.4	4.4	-15.6	-0.7	1.4
CCOc1ccc(C(=O)C(CN2CCOCC2)c2ccccc2)cc1 (configuration not stated)	59.1*	67.3*	2.9	-22.7	8.2	-10.8	19.0	98.2*
COCCn1c(C)cc(C(=O)COC(=O)c2cc3c(s2)CCC3)c1C	-2.6	-17.5	-1.6	-78.4	4.0	2.5	x	x
COc1cccc(/C=N/Nc2nc3ccccc3[nH]2)c1O	77.2*	x	4.7	32.7	21.1	36.3	59.0*	88.8*
COc1ccc(/C=N/n2c(COc3ccccc3)n[nH]c2=S)cc1OC	x	x	-1.7	22.8	x	-38.5	x	x
CCOCC(=O)Nc1ccc(S(=O)(=O)N2CCC(c3nc4ccccc4[nH]3)CC2)cc1	x	x	x	7.3	x	x	x	x
[O-][N+]1=c2ccc(Nc3ccccc3)cc2=NC12CCCCC2	42.0*	32.9	10.2	-57.2	8.4	-1.2	4.9	98.0*
COCCNC(=O)c1c[nH]c2ccc(S(=O)(=O)N3CCc4ccccc43)cc2c1=O	66.5*	2.7	5.7	u	13.2	-0.8	83.4*	86.3*
CC1(C)CC(=O)C(=C2SCCCS2)C(=O)C1	-3.0	-1.4	-2.2	-22.9	2.5	-19.9	x	x
Nc1ccc(Nc2nc(-c3cc4ccccc4oc3=O)cs2)cc1	84.1*	-94.8	-9.8	-199.9	14.2	-77.1	77.4*	99.3*
Oc1ccc(Cl)cc1N=Cc1sc2ccccc2c1Cl	39.8*	-22.1	-0.1	-44.2	16.1	18.4	21.5	86.0*
Cc1nc(N=C(N)N)nc2ccccc12	33.5*	-22.7	7.3	4.5	19.9	-7.0	28.9*	50.9*
O=C(O)Cn1nc(-c2ccccc2)ccc1=O	x	x	4.2	-6.5	x	-32.2	x	x
SMILES	Ba/F3 V617F tox	APP 5UTR inh	IEC-6 cytotox	aSyn 5UTR inh	BaF3 tox	KLF5 inh	BaF3 parental 2	JAK2V617F conf
NC(N)=NN=C1CCCCCCCCCCC1	48.9*	x	-6.0	25.8	21.5	13.1	29.0*	67.6*
COCCOC(=O)C1=C(C)N(c2ccccc2)C(=O)NC1c1cccc([N+](=O)[O-])c1 (configuration not stated)	33.6*	-8.9	-1.6	14.8	11.9	-16.1	-2.9	9.2
CN(CC(=O)Nc1ccc(F)c(F)c1F)C(=O)Cc1ccc2c(c1)OCCO2	x	x	-4.2	10.4	x	-41.5	x	x
CCOC(=O)/C=C/S(=O)(=O)c1ccc(NC(C)=O)cc1	58.3*	73.5*	4.6	-57.8	3.8	-15.0	21.1	24.5*
COC(=O)c1[nH]c2ccc(Br)cc2c1NC(=O)CN1CCN(C2CCCCC2)CC1	45.9*	-7.6	9.3	75.1*	11.0	-22.8	2.4	4.4
O=C(CSc1nc2ncc(Cl)cc2[nH]1)c1ccc2c(c1)OCO2	87.9*	x	19.0	-33.8	-2.6	-7.5	-5.0	-9.7
O=C(Nc1nc(-c2ccc(Cl)cc2Cl)cs1)C1CCCO1 (configuration not stated)	27.5*	0.6	-0.7	-27.1	0.4	-26.2	-1.4	1.6
Nc1[nH]n(-c2ccccc2)c(=O)c1N=Nc1ccc2c(c1)OCO2	27.0*	x	4.0	-204.6	6.3	-58.5	57.3*	44.1*
CCn1c(SCC(=O)NC(=O)c2ccccc2OC)nc2ccccc21	x	x	3.6	7.0	x	-23.4	x	x
Cc1ccc(NC(=S)N(CCN(C)C)Cc2cc3cccc(C)c3[nH]c2=O)cc1	43.0*	13.4	10.9	-60.1	22.5	5.1	26.4	39.0*
CCO[C@H]1OC(C(=O)O)=C[C@@H](c2ccccc2)[C@@H]1CCCO	x	x	x	-28.5	x	x	x	x
O=[N+]([O-])/C(C=Nc1ccccc1O)=C\Nc1ccccc1O	39.3*	x	8.5	-45.3	16.9	-28.8	12.9	67.9*
FC(F)(F)c1n[nH]c(=S)n1/N=C/c1ccco1	35.5*	11.3	-4.4	9.3	0.3	6.3	-7.7	-10.0
COc1ccc(C)cc1NC(=O)n1ncc2cc(Cl)ccc21	x	x	0.7	23.8	x	3.2	x	x
Cc1ccc(-c2nc(C=Nc3ccc(O)cc3)c(O)o2)cc1	37.5*	66.5*	5.3	-94.7	19.0	-11.2	28.3*	82.5*
CC(C)(C)c1cc(NC(=O)CCl)n(-c2ccccc2)n1	30.4*	x	-7.5	-59.9	-9.1	1.5	-4.6	81.1*
Cn1cnc([N+](=O)[O-])c1Sc1nc2ccccc2[nH]1	34.1*	x	10.2	38.3	10.0	-6.2	5.1	43.5*
COc1cc(C2=NOC(C(=O)NCc3cccnc3)C2)cc(OC)c1OC (configuration not stated)	x	x	-2.2	8.5	x	-22.0	x	x
O=C(NC1(C(F)(F)F)Oc2ccccc2O1)N1CCCC1	40.5*	14.6	7.0	-43.5	23.1	2.0	10.1	36.0*

Screening results: PubChem BioAssay, several laboratories
